PubChem BioAssay AID602281 (The Scripps Research Institute Molecular Screening Center, 2012)
Screen size: about 360,000 compounds; about 2,900 (0.81%) were called active. Many of the other results were omitted from the sample, so actives are more common in it than they were. Unmarked numbers belong to inactive results.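 Rule for the calls: active = inhibition above the mean inhibition across every tested compound plus 3 SD (cut at about 22% in these data); inactive = the rest.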

Target: Perilipin-5 (Homo sapiens) + 1-acylglycerol-3-phosphate O-acyltransferase ABHD5 (Homo sapiens) (UniProt Q00G26+Q8WTS1)
Assay: ABHD5-PLIN5 interaction inhibitors, primary screen, cell lysate, split luciferase complementation, luminescence (AID 602281);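 note: 0% = DMSO only wells and the 100% control is not disclosed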
Settings: Split G. princeps luciferase complementation, 4 h, at 4 µM, hits give high values

Sequence of Perilipin-5 (Homo sapiens) + 1-acylglycerol-3-phosphate O-acyltransferase ABHD5 (Homo sapiens) (Q00G26 whole entry, looked up): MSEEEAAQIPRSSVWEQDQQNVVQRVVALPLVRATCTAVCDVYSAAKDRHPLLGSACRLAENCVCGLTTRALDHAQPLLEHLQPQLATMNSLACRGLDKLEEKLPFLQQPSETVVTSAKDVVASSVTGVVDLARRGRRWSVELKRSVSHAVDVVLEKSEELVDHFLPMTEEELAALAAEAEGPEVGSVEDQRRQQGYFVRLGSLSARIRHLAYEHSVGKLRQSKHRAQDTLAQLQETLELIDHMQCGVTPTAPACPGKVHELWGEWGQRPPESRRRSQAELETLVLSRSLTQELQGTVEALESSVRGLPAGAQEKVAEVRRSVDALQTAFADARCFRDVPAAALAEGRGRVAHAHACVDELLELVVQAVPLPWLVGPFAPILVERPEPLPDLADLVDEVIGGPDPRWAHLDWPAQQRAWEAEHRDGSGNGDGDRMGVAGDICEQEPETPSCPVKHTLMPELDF
Sequence of Perilipin-5 (Homo sapiens) + 1-acylglycerol-3-phosphate O-acyltransferase ABHD5 (Homo sapiens) (Q8WTS1 whole entry, looked up): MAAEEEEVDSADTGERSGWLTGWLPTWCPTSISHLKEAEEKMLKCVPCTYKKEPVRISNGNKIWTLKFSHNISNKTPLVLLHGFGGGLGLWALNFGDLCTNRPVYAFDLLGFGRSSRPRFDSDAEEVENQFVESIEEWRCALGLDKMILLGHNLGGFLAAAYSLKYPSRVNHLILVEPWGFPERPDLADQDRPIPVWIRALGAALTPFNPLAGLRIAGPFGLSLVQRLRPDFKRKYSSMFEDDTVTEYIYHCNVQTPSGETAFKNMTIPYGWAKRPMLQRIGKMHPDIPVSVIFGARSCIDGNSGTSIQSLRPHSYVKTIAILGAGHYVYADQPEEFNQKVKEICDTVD

| SMILES | inhibition |
| --- | --- |
| Cc1ccc2c(c1)N(CC(=O)N1CCC(C)CC1)C(=O)c1cccnc1O2 | -5.07% |
| COc1ccc(C(=O)CCc2ccccc2O)c(OC)c1 | 0.27% |
| O=C(NCCOCc1ccc(Cl)cc1)c1ncn[nH]1 | 24.2% (active) |
| CCCCN(Cc1ccccc1)C(=O)C1CCN(Cc2sccc2C)CC1 | 1.95% |
| C(=C\c1ccccc1)/CSc1nnc(-c2cccnc2)n1Cc1ccco1 | 7.27% |
| O=C(CCCOc1ccccc1)NCc1ccco1 | -2.47% |
| O=C(CCl)Nc1ccc(Sc2ccc(NC(=O)CCl)cc2)cc1 | 28.2% (active) |
| Cn1c2ccccc2c(=O)c2c(=O)n(Cc3ccco3)c(COc3ccccc3)nc21 | 40.1% (active) |
| O=C1/C(=C\c2ccc([N+](=O)[O-])cc2)CS(=O)(=O)C/C1=C/c1ccc([N+](=O)[O-])cc1 | 76.2% (active) |
| Cn1c(=O)[nH]c2c(c(C(=O)O)nn2C)c1=O | 18.8% |
| O=C(Nc1ccccc1)c1nnsc1S(=O)(=O)c1ccc(Cl)cc1 | 58.3% (active) |
| CCOc1ccc(NC(=S)NC(=O)/C=C/c2ccc(OC)cc2)c([N+](=O)[O-])c1 | 2.26% |
| Cc1ccc(NNC(=O)c2cccs2)cc1Cl | 0.05% |
| CC1=NNC(=O)C1CC(=O)N/N=C/c1ccncc1 (stereo unspecified) | 0.97% |
| CCCC(C(=O)OCCN(CC)CC)(c1ccccc1)c1ccccc1 | 6.21% |
| O=Cc1ccc(OCc2cn3ccccc3n2)cc1 | -8.56% |
| COC(=O)Cc1ccc(N(Cc2ccccc2F)S(=O)(=O)c2ccc(Br)cc2)cc1 | 0.04% |
| CC1=CC(C)(C)Nc2ccc(OC(=O)CN3C(=O)C4CCCCC4C3=O)cc21 (stereo unspecified) | 75% (active) |
| CSc1nc(-c2ccccc2)nc(C(Cl)Cl)n1 | -6.27% |
| O=C(Nc1n[nH]c(C(F)(F)F)n1)c1cccs1 | 3.2% |
| COC(=O)[C@@]1(Cc2ccc(OC)cc2)[C@H]2c3cc(C(=O)N4CCCC4)n(Cc4ccc(OC(F)(F)F)cc4)c3C[C@H]2CN1C(=O)c1ccccc1 | 18.3% |
| CC1CCC(NS(=O)(=O)c2ccc3c(c2)CC(=O)N3)CC1 (stereo unspecified) | 2.49% |
| COc1ccccc1CNC(=O)c1ccc(N(C)S(=O)(=O)c2ccc(C)cc2)cc1 | 4.36% |

| SMILES | inhibition |
| --- | --- |
| O=C(N[C@H]1C/C=C\C(c2cccc(F)c2)N(Cc2ccccc2)C(=O)C1)OCC1c2ccccc2-c2ccccc21 (stereo partly specified) | -1.93% |
| O=C(NCc1cccc(Cl)c1)C1=CC=CN2CCS(=O)(=O)N=C12 | -4.23% |
| COc1cc(CNCCN(C)C)ccc1OCc1c(F)cccc1Cl | 11.6% |
| O=NN(CCCl)C(=O)NCCc1cccc[n+]1[O-] | 1.74% |
| CC(N)C12CC3CC(CC(O)(C3)C1)C2 (stereo unspecified) | -6.3% |
| COc1cccc(C2CC(c3ccccc3)=NN2S(=O)(=O)c2ccccc2)c1OC (stereo unspecified) | -7.74% |
| O=C(NCc1ccccc1Cl)c1csc([C@@H]2O[C@H](CO)[C@@H](O)[C@H]2O)n1 | -7.69% |
| N#Cc1ccc(C(C(=O)NCc2ccccc2)n2c(=O)c(-c3ccco3)nc3ccccc32)cc1 (stereo unspecified) | 76.5% (active) |
| COc1ccc(Cl)cc1NC(=O)CCS(=O)(=O)c1ccc(Br)cc1 | -6.29% |
| CCOc1ccc(CCN2C(=O)C(=O)N([C@@H](Cc3ccc(O)cc3)CN3CCC[C@H]3CN3C(=O)C(=O)NC[C@@H]3CC(C)C)C[C@@H]2Cc2ccccc2)cc1 | 3.51% |
| O=C(NNC(=O)c1ccc(Cl)nc1)c1ccc(Br)cc1 | -5.62% |
| CC(=O)Oc1ccc(C)cc1N1C(=O)c2ccc(C(=O)O)cc2C1=O | 0.33% |
| NC(=O)C1CCN(C(=O)c2ccc(-c3ccccc3)cc2)CC1 | 5.48% |
| CCOC(=O)c1cccc(NC(=O)CCc2nnc3ccc(N4CCOCC4)nn23)c1 | -2.37% |
| Cn1cc(S(=O)(=O)N2CCN(c3ccc(F)cc3)CC2)c(=O)n(C)c1=O | 2.58% |
| CCOC(=O)C(=Cc1ccccc1)C(=O)c1ccccc1 | 86.5% (active) |
| CCN1CCN(C(=O)C2CCCN(S(=O)(=O)c3ccc(OC)c(OC)c3)C2)CC1 (stereo unspecified) | 7.45% |
| CCCCN(CC)CCCNC(=O)c1ccc(CSc2nc3ccncc3[nH]2)cc1 | -1.26% |
| Cc1ccc(C(=O)Cc2nnc(C)s2)cc1 | 10.8% |
| CC1(C)CC(=O)C=C(c2cccc3c2Oc2ccccc2S3)C1 | -12.2% |
| COC(=O)C1(C)NC(c2ccccc2OC)C2C(=O)N(c3ccccc3)C(=O)C21 (stereo unspecified) | 69.3% (active) |
| COc1ccc(CNC(=O)C(c2ccc(O)cc2)N(Cc2ccco2)C(=O)c2snc(C(N)=O)c2N)cc1 (stereo unspecified) | -11.3% |
| CCCC/C=C/c1cccc2nncn12 | -0.29% |

| SMILES | inhibition |
| --- | --- |
| Cc1cc2c(cc1S(=O)(=O)NCc1ccc(Cl)cc1)OCC(=O)N2 | 5.73% |
| COCCCNC(NC(=O)c1ccc(C)cc1)C(Cl)(Cl)Cl (stereo unspecified) | -2.85% |
| NC(=O)c1ncn([C@@H]2O[C@H](CNCc3cnc(N4CCOCC4)s3)[C@@H](O)[C@H]2O)n1 | -2.34% |
| Cc1ccc(Cn2c(C)nc3c(c2=O)c2nc4ccccc4nc2n3Cc2ccco2)cc1 | 65.3% (active) |
| O=C(OCc1cc(Cl)ccc1OC(F)F)c1cccnc1 | 4.48% |
| CCc1ccc(C(=O)CSc2nnc(C)c(=O)[nH]2)cc1 | -3.63% |
| CC1(C(=O)NCc2cccc3ccccc23)CCN1Cc1ccc(-c2ccccc2)o1 (stereo unspecified) | 40.4% (active) |
| Cc1ccc2c(c1)C1CN(C)CCC1N2S(=O)(=O)c1ccc(Oc2ccc([N+](=O)[O-])cc2)cc1 (stereo unspecified) | 15.8% |
| Cc1ccc(SC(CC(=O)c2ccc(C(C)(C)C)cc2)C(=O)O)cc1 (stereo unspecified) | 84.9% (active) |
| Cc1ccc2cc3cc(C(=O)N4CCCCCC4)oc3nc2c1 | 0.91% |
| Cc1nc(-c2ccc(Cl)cc2)sc1C(=O)CBr | 9.2% |
| Cc1cccc(C)c1NC(=O)N1CC(C)OC(C)C1 (stereo unspecified) | 5.67% |
| O=C(/C=C/c1ccccc1)c1ccccc1O | 22.9% (active) |
| CC1=NN(C(C)C)C(=O)C1 | -11.8% |
| CCO[C@H]1OC(C(=O)Nc2ccccc2)=C[C@@H](C2CC2)[C@@H]1CCCO | -3.76% |
| Cc1ccc(CSCCNC(=O)CN(c2ccc(F)cc2)S(C)(=O)=O)cc1 | -1.09% |
| Cc1ccc(-c2c(N)nc3ncccn23)cc1 | -3.59% |
| CCOc1ccc2nc(Cl)c(C3CC(c4ccccc4)=NN3C(=O)c3cccs3)cc2c1 (stereo unspecified) | -5.74% |
| COc1cc(OC)cc(C(=O)NNC(=O)CNC(=O)c2ccc(Br)o2)c1 | 1.69% |
| N#Cc1ccccc1S(=O)(=O)N1CCN(C(=O)c2cc(-c3ccccc3)nn2-c2ccccc2)CC1 | -8.95% |
| CSc1nnc(NC(=O)c2nc(S(=O)(=O)Cc3ccc(C)cc3)ncc2Cl)s1 | 32.5% (active) |
| CN=C(c1ccccc1)c1c(C)cccc1C | 4.42% |
| NC(=O)c1nsc(C(=O)N(CC(=O)NCc2ccc(F)cc2)Cc2ccco2)c1N | 36% (active) |

| SMILES | inhibition |
| --- | --- |
| CC1(C)CCSC(/C=C/c2ccccc2)=N1 | 40.5% (active) |
| O=C(NNC(=S)Nc1ccccc1)c1cccc(S(=O)(=O)N2CCOCC2)c1 | -0.88% |
| CSc1nc(N(C)NC(=O)c2cccc(C)c2)c2ccccc2n1 | -6.13% |
| Cc1nc2ccccn2c1C(=O)NN=C1CCN(C)CC1 | -0.19% |
| O=C(Cc1ccccc1Cl)N1CCOCC1 | 1.3% |
| Cc1cccc(C)c1NC(=O)CCCSc1nnc(-c2ccco2)n1-c1ccccc1 | -1.49% |
| O=C1C=CC(=O)N1c1ccc(N2CCCCC2)cc1 | 29% (active) |
| O=C(Nc1nnc(Cc2ccc(Cl)cc2)s1)c1cccnc1 | 10% |
| COc1cc(C(=O)NNC(=O)c2ccc(S(=O)(=O)N3CCCCC3)cc2)cc(OC)c1OC | 0.06% |
| O=C(/C=C(O)/C=C/c1ccc(O)cc1)/C=C/c1ccc(O)cc1 | 35.1% (active) |
| COc1ccc(-n2cc(CN(C)Cc3n[nH]c(=O)[nH]3)c(-c3cccc(F)c3)n2)cc1 | 7.9% |
| O=C(CSC1=NS(=O)(=O)c2cc(F)ccc2N1)Nc1ccccc1F | -1.35% |
| COC(=O)C1(C)NC(c2ccc(C)cc2)C2C(=O)N(c3ccc(F)cc3)C(=O)C21 (stereo unspecified) | 4.79% |
| CN(C)CCOc1cccc(Br)c1 | -5.46% |
| Cc1c(C)c2c(OCC(=O)N[C@@H](C(=O)O)c3ccccc3)cc3c(c2oc1=O)CCC(C)(C)O3 | 9.96% |
| COC1=NC2=NCCN2C(OC)=N1 | 7.21% |
| CC(=O)c1ccc(NC(=O)CCc2nnc3ccc(NCc4ccco4)nn23)cc1 | 27.9% (active) |
| Cc1cccc(CS(=O)(=O)c2ncc(Cl)c(C(=O)Nc3ccc(F)cc3)n2)c1 | 53.6% (active) |
| COCCNC(=O)Nc1ccc2nc(-c3ccco3)c(-c3ccco3)nc2c1 | 22.6% (active) |
| C=C(C)C(=O)Nc1cccc(C2=NOC3(C2)C[C@H](C(N)=O)N(C(=O)C(c2ccccc2)c2ccccc2)C3)c1 (stereo partly specified) | 0.12% |
| CCC(O)C1CCN(Cc2cn(-c3ccc(OC)cc3)nc2-c2cccc(F)c2)CC1 (stereo unspecified) | 8.4% |
| Cc1ccnc(SCCn2c(N(C)Cc3ccccc3)nc3c2c(=O)n(C)c(=O)n3C)n1 | -0.81% |
